Screening data as filed in PubChem.
The list is not random: actives were taken first. Their share in the collection is about 4.2%.
D1 agonist – activates the human D1 dopamine receptor; hit rate 1% among 360,000; AID 504660; HEK293 T-REx D1 cells, calcium flux, agonist mode; activation, % at 2 µM; in the data active means activation above about 30%
Target sequence (P21728 whole entry, looked up): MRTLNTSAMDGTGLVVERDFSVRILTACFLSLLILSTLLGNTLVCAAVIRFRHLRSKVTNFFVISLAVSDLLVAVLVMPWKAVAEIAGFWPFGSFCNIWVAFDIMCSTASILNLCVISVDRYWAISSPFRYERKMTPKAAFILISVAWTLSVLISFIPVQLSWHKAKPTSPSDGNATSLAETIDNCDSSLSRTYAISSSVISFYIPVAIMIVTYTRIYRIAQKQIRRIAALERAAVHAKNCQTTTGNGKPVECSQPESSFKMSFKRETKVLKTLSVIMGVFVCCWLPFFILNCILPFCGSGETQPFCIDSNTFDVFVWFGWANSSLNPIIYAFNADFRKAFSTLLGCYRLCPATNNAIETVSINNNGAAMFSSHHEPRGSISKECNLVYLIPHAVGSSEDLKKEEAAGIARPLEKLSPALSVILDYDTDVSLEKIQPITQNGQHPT
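Agonism was scored from calcium flux recorded over 180 s (1 read/s) after pintool compound addition, following a 10-cycle baseline. Cells were inducible force-coupled HEK293 TREx D1, plated overnight at 30 C and loaded with no-wash calcium dye.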
TRPV1 ag – agonists of human vanilloid receptor 1 (TRPV1) | activation, % at 8.33 µM | Q8NER1 | TRPV1-expressing cells, Fluo-8 calcium influx, agonist mode | hit rate 0.19% among 320,000 | AID 540275; in the data active means activation above about 80%; inconclusive means between about 30% and that limit
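TRPV1-expressing cells were cultured overnight at 35.5C and loaded with Fluo-8 calcium dye for 40 to 90 min at room temperature. After a 10 s baseline, compound was added and calcium influx was read kinetically for 3 min (ex 480/em 520 nm).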
D1 antagonist – antagonists of human D1 dopamine receptor. hit rate 3.2% among 360,000. activity change, negative = inhibition, % at 10 µM. AID 504652. HEK293 TREx D1 cells, calcium flux, dopamine EC80; stronger effect = lower value. P21728; in the data active means activity change below about -30%
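Compound effects on dopamine-evoked calcium signalling were measured in tetracycline-induced HEK293 Trex D1 cells. Dopamine at EC80 followed a 180 s compound pre-read, and fluorescence was tracked kinetically for 180 s more.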
D1 PAM – enhances dopamine response at the human D1 receptor; hit rate 0.036% among 360,000; P21728; potentiation, % at 10 µM; AID 504651; HEK293 TREx D1 cells, calcium flux, dopamine EC20 potentiation; in the data active means potentiation above about 30%
TRPV1 PAM – human TRPV1 potentiation; hit rate 0.02% among 320,000; AID 540277; potentiation, % at 8.33 µM; Q8NER1; TRPV1-expressing cells, Fluo-8 calcium influx, capsaicin EC20 potentiation; in the data active means potentiation above about 80%; inconclusive means between about 30% and that limit
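TRPV1-expressing cells were cultured overnight at 35.5C and loaded with Fluo-8 calcium dye for 40 to 90 min at room temperature. After a 10 s baseline, compound was added and calcium influx was read kinetically for 3 min (ex 480/em 520 nm).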
Large screens that a line does not name were inactive; ! = not confirmed by another sample.

Cc1csc(NC(=O)c2sc3nc(-c4cccs4)ccc3c2N)n1	D1 agonist 73
Cc1cccc(CSc2nc3c(sc4ccccc43)c(=O)n2CCC(=O)NC(C)C)c1	none (no result: TRPV1 ag, TRPV1 PAM)
CC1(C)CC(=O)C2=C(C1)Nc1ccccc1NC2	D1 antagonist -51
COc1ccc(C2CCCN2CC(O)COc2ccccc2C(C)C)cc1 (stereo not given)	D1 antagonist -30.2
COc1ccccc1NS(=O)(=O)c1cccc(C(=O)NC2CCN(Cc3ccccc3)CC2)c1	D1 antagonist -37
CC(C)NC(=O)Cn1ncn2c(cc3cc(F)ccc32)c1=O	none (no result: TRPV1 ag, TRPV1 PAM)
COCc1cc(C)nc(SCc2ccccc2Cl)c1C#N	none
CC1(C)CC(=O)C2=C(C1)Nc1ccccc1S2	none
COC(=O)c1ccc(COn2nnc3ccccc32)cc1	TRPV1 ag inconclusive, D1 antagonist -35
NS(=O)(=O)c1ccc(NC(=O)CN2CCN(c3ccc(F)cc3)CC2)cc1	none (no result: TRPV1 ag, TRPV1 PAM)
Cc1ccc(S(=O)(=O)NC(=O)Nc2ccc(C)cn2)cc1	none
O=C(NCCc1csc(-c2ccccc2)n1)c1cccs1	TRPV1 ag inconclusive, D1 antagonist -60
CCC(=O)N1CCc2cc(S(=O)(=O)NCCC(=O)Nc3ccc(C)cc3)ccc21	none (no result: TRPV1 ag, TRPV1 PAM)
Cc1cc(S(=O)(=O)NC2CCCCC2)ccc1-n1cnnn1	D1 antagonist -30.4
Clc1ccc(SCCOCCN2CCCCC2)cc1	none
O=S(=O)(c1ccc(C(F)(F)F)cc1)N1CCN(S(=O)(=O)c2ccc3c(c2)OCCO3)CC1	none (no result: TRPV1 ag, TRPV1 PAM)
Cc1ccccc1NC(=O)Cn1c(=O)n(Cc2ccccc2)c(=O)c2sc3ccccc3c21	D1 antagonist -37.4 (no result: TRPV1 ag, TRPV1 PAM)
Cc1csc(SCC(=O)c2cc(C)n(Cc3cccs3)c2C)n1	TRPV1 ag inconclusive
COC(=O)c1cc(F)c(S(=O)(=O)N2CCN(S(=O)(=O)c3ccc4c(c3)OCCO4)CC2)cc1F	none (no result: TRPV1 ag, TRPV1 PAM)
Cc1cc(Nc2cccc([N+](=O)[O-])c2)n2c(nc3ccccc32)c1C#N	D1 antagonist -35
O=C(Cn1c(=O)n(Cc2ccc(C(=O)NCc3ccccc3Cl)cc2)c(=O)c2ccccc21)Nc1ccc(F)c(Cl)c1	none (no result: TRPV1 ag, TRPV1 PAM)
Cn1cc(S(=O)(=O)c2ccccc2)c(=O)c2cc(F)c(N3CCOCC3)cc21	D1 antagonist -85!
CCn1ncc(CN2CCCC(C(=O)Nc3cccc(-c4cc5ccccc5[nH]4)c3)C2)c1C (stereo not given)	D1 agonist 91, D1 antagonist -51
Cc1ccc(-n2ncc3c(N4CCN(c5ccc(F)cc5)CC4)ncnc32)cc1	none (no result: TRPV1 ag, TRPV1 PAM)
O=C(COC(=O)c1cc(S(=O)(=O)NCc2ccccc2)ccc1O)c1cc2ccccc2o1	D1 antagonist -62
CCOC(=O)Cc1csc(NC(=O)NC2(C(F)(F)F)Oc3cc(Cl)c(Cl)cc3O2)n1	D1 agonist 34.7
CCn1nc(C)c2c(-c3ccccc3)cc(=O)n(C(C)C(=O)Nc3ccc(OC)c(OC)c3)c21 (stereo not given)	none (no result: TRPV1 ag, TRPV1 PAM)
Cc1cc(O)c(C(c2ccc(F)cc2)N2CCCCC2)c(=O)n1Cc1ccco1 (stereo not given)	none (no result: TRPV1 ag, TRPV1 PAM)
Cc1cc(O)c(CN2CCN(c3ccccc3)CC2)c2oc(=O)cc(C)c12	none (no result: TRPV1 ag, TRPV1 PAM)
C/C(=N/Nc1ccccc1[N+](=O)[O-])c1ccc([N+](=O)[O-])cc1	none
Cc1ccc(S(=O)(=O)NC(=O)Nc2cc(C(C)(C)C)on2)cc1	D1 antagonist -37
O=C(CCCNC(=O)c1ccc(Cl)cc1)NCc1ccccc1Cl	none
CC(=O)N1CCCc2cc(S(=O)(=O)N3CCCC(C(=O)NCc4ccc(C)cc4)C3)ccc21 (stereo not given)	none
CC(C)(C)OC(=O)N[C@@H](C(=O)OC(C)(C)C)c1ccccc1	TRPV1 ag inconclusive, D1 antagonist -35.0
O=C(COc1ccc(Br)cc1CO)Nc1ccc(F)cc1	none
Cc1cccc(C(=O)Nc2ccc(C(=O)OCc3cc(=O)n4c(C)csc4n3)cc2)c1	none (no result: TRPV1 ag, TRPV1 PAM)
COC(=O)c1cccc(NC(=O)N(C)CCc2c(C)nn(C)c2C)c1	none (no result: TRPV1 ag, TRPV1 PAM)
COc1cccc(NC(=O)CN(C)C(=O)/C=C/c2ccc3ccccc3n2)c1	D1 antagonist -46.0
Cn1c(=O)c(C(N)=S)cn(-c2ccccc2)c1=O	none
CC(=O)c1c(C)oc2ccc(N(C(=O)Oc3ccccc3)S(=O)(=O)c3ccccc3)cc12	none (no result: TRPV1 ag, TRPV1 PAM)
O=c1oc2ccccc2cc1-c1cn2cc(Cc3ccc(Br)cc3)sc2n1	D1 agonist 45.3 (no result: TRPV1 ag, TRPV1 PAM)
COc1ccc(OCC(=O)NCC2(N3CCN(C)CC3)CCCCC2)cc1	none (no result: TRPV1 ag, TRPV1 PAM)
N#Cc1ccc(NC(=O)CCc2ccc(S(=O)(=O)N3CCOCC3)cc2)cc1	TRPV1 ag 102
CC(=O)Nc1c(C(=O)Nc2cccc(C)c2)nnn1-c1ccc(C)cc1	D1 antagonist -34 (no result: TRPV1 ag, TRPV1 PAM)
Cc1cc(C)cc(-n2c(SCC(=O)NCc3ccc4c(c3)OCO4)nc3ccccc3c2=O)c1	D1 antagonist -37
CN(CCC#N)C(=O)COC(=O)c1ccc(Cl)cc1O	D1 antagonist -34
COc1ccc(O)c(/C=N/n2c(-c3ccco3)csc2=Nc2cccnc2)c1	D1 antagonist -41.6
CC(=O)Nc1cc(-c2ccccc2)nn1Cc1cccc(Cl)c1	none (no result: TRPV1 ag, TRPV1 PAM)
Cc1nc2ccc(S(=O)(=O)CCC(=O)Nc3ccc(Cl)cc3)cc2s1	none (no result: TRPV1 ag, TRPV1 PAM)
CC(C)C(NS(=O)(=O)c1ccccc1F)C(=O)N1CCc2ccccc2C1 (stereo not given)	D1 antagonist -37
CC(=O)Nc1ccc(N(CC(=O)NC2CCCC2)C(=O)CCC(=O)Nc2cc(C)on2)cc1	none
Cc1ccc(CSC2=Nc3ccccc3C3=NC(CCC(=O)NC4CCCCC4)C(=O)N23)cc1 (stereo not given)	none (no result: TRPV1 ag, TRPV1 PAM)
Cc1ccc(-n2nc3c(=O)n(C(C)C(=O)NCc4ccco4)nc(C)c3c2C)cc1 (stereo not given)	D1 antagonist -35!
CN(CC(=O)Nc1ccc(F)cc1)C(=O)CSc1ccc2c(c1)OCCO2	none
Cc1ccc2c(c1)c1c(c(=O)n(Cc3ccccc3)c(=O)n1Cc1cccc(C(F)(F)F)c1)n2C	none (no result: TRPV1 ag, TRPV1 PAM)
CCCN(CC(=O)Nc1ccccc1C)C(=O)c1ccc(COc2ccccc2)cc1	D1 antagonist -42
CCOC(=O)Nc1ccc2c(c1)N(CCCN(C)C)c1ccccc1CC2	D1 agonist 38
COc1ccccc1CNS(=O)(=O)c1ccc(-n2cnnn2)c(C)c1	D1 antagonist -30.7
CC(C)CN(CC(C)C)S(=O)(=O)N1CCC(C(=O)NC2CCCCCCC2)CC1	TRPV1 ag 84, D1 antagonist -36
CC(=O)N(Nc1ccccc1)c1ccccc1	D1 antagonist -52
CC(Oc1ccc2ccccc2c1)C(=O)NNC(=O)Nc1ccccc1 (stereo not given)	D1 antagonist -37.1
COc1cccc(-n2c(=O)c3c(C)c(C(=O)N(C)C)sc3n(Cc3ccc(F)cc3Cl)c2=O)c1	D1 antagonist -31.5 (no result: TRPV1 ag, TRPV1 PAM)
CCCCC(=O)Nc1nc2c(OC)cc([N+](=O)[O-])cc2s1	D1 antagonist -34
O=C(Nc1ccccc1O)c1ccccc1O	none
Cc1cc(C)c2c(c1)-c1c(ssc1=S)C(C)(C)N2C(=O)CSc1nncn1C	D1 agonist 39
